According to PubChem BioAssay (NCI):
This is part of a sample that, as a whole, favours compounds with a hit. Of some 83,000 tested, about 20% had one in any assay.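 Single-concentration screen, 48 h exposure, 96-well plates. Endpoint: percent growth. Below 10 = active.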 Active and inactive are the calls of the source.

Legend:
Assay in all cases: NCI-60 one-dose screen, 48 h (100 = growth as untreated, 0 = no growth, -100 = all killed)
Settings in all cases: 10 µM unless noted
HCT-15 colon = test system: HCT-15 colon
HT29 colon = test system: HT29 colon
SNB-75 CNS = test system: SNB-75 CNS
SNB-19 CNS = test system: SNB-19 CNS
U251 CNS = test system: U251 CNS
PC-3 prostate = test system: PC-3 prostate
SK-MEL-5 melanoma = test system: SK-MEL-5 melanoma
UACC-62 melanoma = test system: UACC-62 melanoma
LOX IMVI melanoma = test system: LOX IMVI melanoma
SK-MEL-28 melanoma = test system: SK-MEL-28 melanoma

Measured: growth

COC(=O)C(Cc1ccccc1)NC(=O)c1ccc(NC(=O)c2[nH]c(C)c(Cl)c2Cl)c(OC(C)C)c1 (stereo not given)
inactive: HCT-15 colon 40.5% | HT29 colon 58% | SNB-75 CNS 62.6% | SNB-19 CNS 42.8% | U251 CNS 22.3% | PC-3 prostate 11.4% | SK-MEL-5 melanoma 97.7% | UACC-62 melanoma 90.6% | LOX IMVI melanoma 34.1% | SK-MEL-28 melanoma 102%

COc1ccc(C(=O)/C=C/c2ccc(Cl)cc2)cc1S(=O)(=O)Nc1c(N)nc(SC)[nH]c1=O
active: SNB-19 CNS 8.18% | U251 CNS -4.2% | LOX IMVI melanoma 2.64%
inactive: HCT-15 colon 65.7% | HT29 colon 31.3% | SNB-75 CNS 33.4% | PC-3 prostate 39.1% | SK-MEL-5 melanoma 74.1% | UACC-62 melanoma 62.3% | SK-MEL-28 melanoma 97.4%

COc1ccc(-c2n[nH]c(=O)c3nc(NC(=S)Nc4ccc(Oc5ccccc5)cc4)sc23)cc1
inactive: HCT-15 colon 103% | HT29 colon 87.6% | SNB-75 CNS 80.8% | SNB-19 CNS 101% | U251 CNS 83.3% | PC-3 prostate 83.8% | SK-MEL-5 melanoma 99.9% | UACC-62 melanoma 95.2% | LOX IMVI melanoma 104% | SK-MEL-28 melanoma 104%

O=C(Nc1ccc(Br)cc1)C1=NCCCCN1
inactive: HCT-15 colon 62.2% | HT29 colon 86% | SNB-75 CNS 88.6% | SNB-19 CNS 97.3% | U251 CNS 91.6% | PC-3 prostate 74.4% | SK-MEL-5 melanoma 93.3% | UACC-62 melanoma 58.8% | LOX IMVI melanoma 35.5% | SK-MEL-28 melanoma 114%

CCN1C(=O)N(CC)C2C1NN=c1s/c(=C\c3cnc(C)n3C)c(=O)n12 (stereo not given)
inactive: HCT-15 colon 27.7% | SNB-19 CNS 25.6% | PC-3 prostate 17.5% | SK-MEL-5 melanoma 17.9% | UACC-62 melanoma 31.2% | LOX IMVI melanoma 34.5% | SK-MEL-28 melanoma 42.7%
active: HT29 colon 0.594% | SNB-75 CNS -24.7% | U251 CNS 7.74%

O=C1/C(=C/c2ccc(O)c(O)c2)COc2ccc(-c3ccccc3)cc21
active: HCT-15 colon -31.2% | UACC-62 melanoma -13.6% | LOX IMVI melanoma 4.79% | SK-MEL-28 melanoma -11.5%
inactive: HT29 colon 15% | SNB-75 CNS 21.1% | SNB-19 CNS 56.2% | U251 CNS 22.3% | PC-3 prostate 19.9% | SK-MEL-5 melanoma 23.2%

CCN1CCN(c2cc(C)nc(N(CCNc3ccnc4cc(Cl)ccc34)Cc3ccc4c(c3)OCO4)n2)CC1
active: HCT-15 colon -28.8% | HT29 colon -37.9% | SNB-75 CNS -75.3% | U251 CNS -50.4% | SK-MEL-5 melanoma -95.8% | UACC-62 melanoma -32.2% | LOX IMVI melanoma -80.3% | SK-MEL-28 melanoma -65.6%
inactive: SNB-19 CNS 29.7% | PC-3 prostate 20%

CC(=O)c1ccc(Nc2nccc(-c3ccc4ccccc4c3)n2)cc1
inactive: HCT-15 colon 85.7% | HT29 colon 91.4% | SNB-75 CNS 91.8% | SNB-19 CNS 94.9% | U251 CNS 95.5% | PC-3 prostate 91.5% | SK-MEL-5 melanoma 97.6% | UACC-62 melanoma 88% | LOX IMVI melanoma 99% | SK-MEL-28 melanoma 107%

CCOC(=O)c1nn(CC(O)c2ccccc2)c(NC(=O)Nc2cccc(F)c2)c1C (stereo not given)
inactive: HCT-15 colon 98% | HT29 colon 101% | SNB-75 CNS 108% | SNB-19 CNS 97.3% | U251 CNS 92% | PC-3 prostate 92.5% | SK-MEL-5 melanoma 96.7% | UACC-62 melanoma 80.8% | LOX IMVI melanoma 98.4% | SK-MEL-28 melanoma 113%

CCOC(=O)c1cc(C(=O)c2cc(OC)c(OC)c(OC)c2)n2ccccc12
inactive: HCT-15 colon 29% | SNB-75 CNS 32.9% | SNB-19 CNS 43.4% | U251 CNS 21.6% | PC-3 prostate 22.1% | SK-MEL-5 melanoma 37.7% | UACC-62 melanoma 37.8% | LOX IMVI melanoma 47% | SK-MEL-28 melanoma 72.3%
active: HT29 colon 1.16%

COc1ccc(C(=O)N2c3ccccc3Sc3ccccc32)c(C(F)(F)F)c1
active: HT29 colon 3.4% | SK-MEL-5 melanoma 5.29%
inactive: HCT-15 colon 18% | SNB-75 CNS 29.3% | SNB-19 CNS 30.8% | U251 CNS 19% | PC-3 prostate 15.5% | UACC-62 melanoma 31.6% | LOX IMVI melanoma 16.7% | SK-MEL-28 melanoma 52%

CNC(=O)c1ccccc1Nc1nc(Nc2cc(OC)c(OC)c(OC)c2)ncc1Br
active: HCT-15 colon 3.34% | HT29 colon -0.259% | SNB-75 CNS -55% | SNB-19 CNS 6.35% | U251 CNS -9.93% | SK-MEL-5 melanoma -22.3% | UACC-62 melanoma -69.6% | LOX IMVI melanoma -60.3% | SK-MEL-28 melanoma -13.6%
inactive: PC-3 prostate 61.4%

COc1cc(C(=O)n2nc(N3CCOCC3)c3cc(-n4cccc4)ccc32)cc(OC)c1OC
inactive: HCT-15 colon 17.6% | HT29 colon 62.4% | SNB-75 CNS 49.8% | SNB-19 CNS 75.2% | U251 CNS 68.7% | PC-3 prostate 38% | SK-MEL-5 melanoma 64.3% | UACC-62 melanoma 73.1% | LOX IMVI melanoma 88.7% | SK-MEL-28 melanoma 72.7%

N#Cc1cccc(C2C3=C(COC3=O)N(CCO)c3cc4c(cc32)CCC4)c1 (stereo not given)
inactive: SNB-75 CNS 43.8% | SNB-19 CNS 23% | U251 CNS 14.6% | PC-3 prostate 22.9% | UACC-62 melanoma 45.6% | LOX IMVI melanoma 19% | SK-MEL-28 melanoma 51.2%
active: HCT-15 colon 9.99% | HT29 colon 4.8% | SK-MEL-5 melanoma -3.37%

CC(C)(C)n1cc(-c2ccnc(NCCCNS(=O)(=O)c3ccc(C(F)(F)F)cc3)c2)c(-c2cccc(F)c2)n1
inactive: HCT-15 colon 37.7% | HT29 colon 16.5% | SNB-75 CNS 66.6% | SNB-19 CNS 86.5% | U251 CNS 67.6% | PC-3 prostate 71.9% | SK-MEL-5 melanoma 78.9% | UACC-62 melanoma 89.4% | LOX IMVI melanoma 73.6% | SK-MEL-28 melanoma 96.9%
